# The sample as a whole holds a higher share of hits than the screen did.
# Cycloheximide cs: Cycloheximide Counterscreen for Small Molecule Inhibitors of Shiga Toxin. cell reporter, cycloheximide protein synthesis inhibition counterscreen. max response, %. 300,000 compounds, 12% hits. AID 2314, 2010; in the data active means max response mostly above about 13%, no sharp cut-off; inactive means mostly below about 14%; further: read at 38.3 µM for the half of the compounds with a filed dose; 0% is about no effect
# Marburg entry inh: qHTS for inhibitors of binding or entry into cells for Marburg Virus; Marburg virus pseudotyped entry inhibition, cell reporter; Potency, µM (titrated, usually from 37.8 µM), for inactives: at the highest dose activity change, negative = inhibition, usual class: inhibitors; 300,000 compounds, 1.8% hits; calls by dose curve; tested in HEK293 cells; further: potency means the concentration at half of the fitted maximal effect; on the % scale 0 is the no-effect control and ±100 the full control effect
# Lassa entry inh: qHTS for Inhibitors of binding or entry into cells for Lassa Virus; Lassa virus pseudotype entry inhibition, cell reporter; AID 540256, 2011; 300,000 compounds, 1.2% hits; Potency, µM (series often up to 37.9 µM), without a hit: at the highest dose activity change, negative = inhibition, most hits filed as inhibitors; calls by dose curve; tested in HEK293 cells; further: potency means the concentration at half of the fitted maximal effect; on the % scale 0 is the no-effect control and ±100 the full control effect; nearly all actives have a fitted effect of over 50% in size
# AMA1-RON2 inh: qHTS for Inhibitors of AMA1-RON; Towards Development of Antimalarial Drug Lead: Primary Screen. Plasmodium falciparum AMA1 (3D7) - RON2 peptide interaction. AlphaScreen AMA1-biotinylated RON2 peptide binding. Potency, µM (titrated, usually from 58.2 µM), for the others: at the highest dose activity change, negative = inhibition, usual class: inhibitors. 360,000 compounds, 0.2% hits; active means well fitted inhibition curve with a large enough effect; inconclusive means small, poorly fitted or top-dose-only effect; inactive means no such curve, though single readings can be large or run the other way;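 further: potency means the concentration at half of the fitted maximal effect; 0% = vehicle wells and -100% = peptide control; nearly all actives have a fitted effect of over 45% in size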
#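 AMA1 (3D7) with his tag at 25 nM final met compounds first, then biotinylated RON2 peptide at 25 nM; detection used donor plus acceptor beads, 10 µg/mL apiece, read by AlphaScreen after 30 min at room temperature.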
# Shiga toxin inh: A qHTS for Small Molecule Inhibitors of Shiga Toxin; inhibition, % at 38.7 µM; Vero cells, Shiga toxin protein synthesis inhibition reporter; 290,000 compounds, 9.2% hits; in the data active means inhibition mostly above about 28%, no sharp cut-off; inactive means mostly below about 43%; further: 0% is about no effect
# Active calls of the source: *; ? = inconclusive; nt = no result shown; + = active, no number; [ ] = another dose, or the depositor's remark.
SMILES,Cycloheximide cs,Marburg entry inh,Lassa entry inh,AMA1-RON2 inh,Shiga toxin inh
COc1ccc2nc(NC(C)=O)sc2c1,42*,2%,1%,-1%,82*
CCOc1ccc(NC(=O)CNC(=O)c2ccco2)cc1,18*,nt,nt,-1%,16
COc1ccccc1NC(=O)c1csc2c1CCC(C)C2 (stereo not given),51*,nt,nt,7%,67*
Nc1ccc(C(=O)c2cccs2)cc1,11,16%,-1%,10%,36
COc1cc(C2c3c(-c4c(C)cc(C)cc4O)n[nH]c3C(=O)N2CCO)cc(OC)c1OC (stereo not given),nt,-12%[46.1 µM],?,nt,nt
COC(=O)c1ccc(CSc2nnc(C)s2)cc1,38*,?,-1%,2%,67*
CC(c1nc2ccccc2n1Cc1ccccc1)n1c(-c2cnccn2)nc2ccccc21 (stereo not given),nt,nt,nt,-3%,nt
Cc1c(C(=O)Nc2ccccc2)sc2nc[nH]c(=O)c12,15*,-2%,8%,3%,-4
CSc1ccccc1OCc1cc(C(=O)NCCC2CCCCO2)no1 (stereo not given),33*,2%,4%,6%,45*
COc1ccccc1CCNC(=O)c1ccc(Br)s1,37*,nt,nt,-2%,63*
COc1cc(-c2c(CCO)sc3ccccc23)cc(OC)c1OC,nt,nt,nt,5%,nt
O=C(Nc1nc2n(n1)C(c1ccc(F)cc1)C=C(c1ccccc1)N2)c1ccc(Cl)cc1 (stereo not given),nt,-18%[46.1 µM],-1%[46.1 µM],nt,nt
CC(C)(C)C(=O)Nc1nnc(SCc2ccc(F)cc2)s1,22*,0%,4%,-7%,42
CCc1nc2ccc(C(=O)Nc3ccc(OC)c(OC)c3)cn2c1N(C)CCC(C)C,nt,nt,nt,-7%,nt
Cc1cc(C)nc(SCc2nnc(SCC(=O)Nc3nccs3)n2C)n1,-2,?,0%,6%,19
COc1cc(OC)c(NC(=O)NCCn2nnc3cc(S(=O)(=O)N(C)C)ccc32)cc1Cl,nt,nt,9%[46.1 µM],nt,nt
COc1ccc(CNC(=O)C(=O)NCC2OCCN2S(=O)(=O)c2cccs2)cc1 (stereo not given),-1,1%,7%,29%,-14
Cn1c(N)c(C(=O)Nc2ccc3ccccc3c2)sc1=S,43*,?,?,1%,57*
Cc1ccc(NC(=O)CSc2ncc3ccccn23)cc1,28*,6%[46.1 µM],0%,-6%,70*
Cc1ccc2nc(NCCCN3CCOCC3)c(C=NCCCN3CCOCC3)c(=O)n2c1,9.9*,0%,12%,42%,25
CCOC(=O)C1CCCN(C(=O)C(CCSC)NC(=O)COc2ccccc2)C1 (stereo not given),nt,1%,-28%,0%,nt
CCCCOC(=O)Nc1ccc(S(=O)(=O)Nc2onc(C)c2C)cc1,-3,nt,nt,-1%,11
Cn1cccc1C(=O)N/N=C/c1c(Cl)cccc1Cl,63*,-34%,?,0%,61*
CSCCC(NS(=O)(=O)Cc1ccccc1)C(=O)NNc1ccccc1 (stereo not given),nt,nt,nt,-10%,nt
O=C(/C=C/c1ccc2c(c1)OCO2)Nc1c(C(=O)O)[nH]c2ccccc12,50*,?,-28%,-22%,55*
SMILES,Cycloheximide cs,Marburg entry inh,Lassa entry inh,AMA1-RON2 inh,Shiga toxin inh
Cc1ccc(C(C)(C)C)cc1S(=O)(=O)N1CCC(C(=O)N2CCN(c3ccc(O)cc3)CC2)CC1,nt,?,2.8µM*,-10%[11.6 µM],nt
CC(C)(C)NS(=O)(=O)c1ccc(CCC(=O)Nc2cc(Cl)ccc2Oc2ccccc2)cc1,12,8.9µM*,?,4%,-6
COc1cc2c(cc1OC)CN(c1ccc(C(N)=O)cc1[N+](=O)[O-])CC2,0,21%[46.1 µM],-25%,-8%,-7
O=C(CCC(=O)N1CCCC(Nc2ccccc2)C1)c1ccc(F)cc1 (stereo not given),-3,2%[46.1 µM],-2%[46.1 µM],-3%,1
COc1ccc(-c2cc(C(=O)Nc3ccccc3SC)no2)cc1,6,?,1%,-1%,33
Cc1ccc(Nc2nc3ccc(Cl)cc3n3cnnc23)cc1F,-2,?,3%,15%,-7
CCCN1C(C)C(C(=O)OCC)=CN(Cc2cccc(I)c2)S1(=O)=O (stereo not given),nt,nt,nt,42%,nt
COc1cc(/C=N/NC(=O)Nc2ccccc2)ccc1OC(C)=O,39*,?,-17%,-8%,53*
O=C(NC1CCCCCCC1)NC1CCCCC1,26*,4%[46.1 µM],?,0%,23
CCCCc1nc2cc(C(=O)N3CCN(c4cnccn4)CC3)ccc2o1,11,?,?,-1%,11
COc1cc(NC(=S)NC(C)=O)ccc1NC(=O)C(C)C,25*,21%,-2%,-5%,61*
CCCn1c(NC(=O)C2CCN(S(=O)(=O)c3cccs3)CC2)nc2ccccc21,0,13µM*,?,96%,-22
CCN(CC1CCCO1)C(=O)c1cc(COc2ccc(F)cc2F)on1 (stereo not given),7,14%,-1%,-9%,17
COc1cc2c(cc1OC)C(=O)CCC2,nt,?,17%,-8%,nt
Fc1ccccc1/C=C/c1ccc2ccccc2n1,51,?,2.5µM*,39%,72*
CCc1ccccc1N(CC)C(=O)c1cc2c(s1)-c1ccccc1SC2,nt,-16%[46.1 µM],?,nt,nt
C/C(=N\NC(=O)COc1ccccc1-c1ccccc1)c1cccnc1,-5,?,?,53%,-5
CC(C)c1ccc(Nc2nc(N3CCOCC3)nc(N3CCOCC3)n2)cc1,nt,nt,nt,-3%,nt
O=C(N/N=C/C(Br)=C/c1ccccc1)c1cccnc1,38*,?,?,-4%,66*
COc1cc2sc(NC(=O)c3ccco3)nc2cc1Cl,45*,nt,nt,8%,102*
Cc1cccc(Cc2nnc(CCC(=O)N(C)C3CCOC3)o2)c1 (stereo not given),27*,?,2%[46.1 µM],-10%,71*
Cc1cc(=O)oc2ccc(OCC(=O)N(Cc3ccc(F)cc3)Cc3ccco3)cc12,47*,?,-25%,-10%,76*
Nc1ccc2nc(-c3cccnc3)[nH]c2c1,15*,?,?,-24%,13
Cc1ccc(NC(=O)c2cc(-c3cccs3)nc3ccccc23)nc1,-1,?,0%,-6%,4
CCOC(=O)c1sc2ccccc2c1OC(=O)c1ccc(C)cc1,5,-26%,4.5µM*,-3%,-5
Cc1nn(-c2ccccc2)c(Cl)c1/C=N/NC(=O)c1ccco1,52*,?,5%,-7%,104*
COc1ccc(-c2cn3ccccc3n2)cc1,31*,nt,nt,-1%,46
Oc1cc2c(cc1O)[C@H]1c3ccccc3CN[C@H]1CC2,nt,16µM*,nt,nt,nt
CCN(CC)c1ccc(NC(=O)Cn2cc3c(n2)CCCC3)c(C)c1,nt,-6%[46.1 µM],-18%[46.1 µM],nt,nt
